# Results from the OligoGym collection.
# Target: RWDD2B
# Assay: pooled miR-30 sensor sort-seq; sequence = guide strand
# Settings: shRNA
# Further: reference of the scale not given here.
row,Sequence,sensor-assay potency score (higher = more potent)
1,TCAGTATACAAACATCTCCATG,-1.45
2,TTTCAGTTCTGCTACAGCCAGC,-0.902
3,TTCAGTATACAAACATCTCCAT,0.0635
4,TTCCACACAAACAACACCAGGT,0.95
5,TAACACTGAACACTTTTTCTTC,-0.298
6,TAGAATATTCTTTCTTTTGCAT,0.0563
7,TTTTTCGTCAGATACATCCAGG,-0.29
8,TTGATAGTAAAGTAGACTTTTG,-1.18
9,TCAACTGACTGGACTGTGCTTC,0.407
10,TCCATTAACACTGAACACTTTT,-0.901
11,TCTTCTTTTCAATACAATCTTT,-0.675
12,TTGGACATGTGTAAGTTTCTTG,0.645

# Target: RXFP4
# Assay: as above
# Settings: shRNA
row,Sequence,sensor-assay potency score (higher = more potent)
1,TCTTGCAGAGGGCACCTCCGAA,-1.29
2,TAGACGTTGAGGACAGTGGCCG,0.159
3,TCAGGAGACAGTACAGCACAGG,-0.981
4,TAGCTGGTGGTGATGACGCCCA,-0.885
5,TACAGCACAGGGTTGAGGCAGC,-0.483
6,TTGAAGACGAAGGTGTCTGAAG,-0.402
7,TAGGAATTTGACAGGCATCGGA,0.2
8,TAGAAGGGCGGCTCTCCCGGGG,-0.734
9,TAGCGAGCAACGCTCAGCGCTG,-1.3
10,AACTTCACCAGGACACCCCAGA,-1.12
11,AGGAATTTGACAGGCATCGGAG,-1.05
12,TTGCTTGCGACCCACCGCCTGC,-0.81
